From article PMC5540273 (PLoS ONE, 2017) come the findings set out here.

SMILES strings stand for the structures.

Common to all, as to details: concentration: 1 μM, replicates: in singlicate; n = 1
In test [1] the test system is CAMK1.
Test [2] relates to CAMK2A.
Test [3] deals with CAMK2B.
The test system of test [4] is CAMK2D.
Test [5] deals with CAMK2G.
Test [6] deals with CAMK4.
The subject of test [7] is CAMKK1.
The test system of test [8] is CAMKK2.
Test [9] deals with CASK.
The test system of test [10] is T1, CDC2L1.
T1 construct: gene CDK11B

The test system of test [11] is CDC2L2.
Test [12] concerns T2, CDC2L5.
T2 construct: gene CDK13

Test [13] deals with T3, CDK11.
T3 construct: gene CDK19

Test [14] deals with CDK2.
Test [15] relates to CDK3.
Test [16] deals with CDK4-cyclinD1.
The test system of test [17] is CDK4-cyclinD3.
Test [18] deals with CDK4.
Test [19] deals with CDK5.
The test system of test [20] is CDK7.
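Note: KINOMEscan kinase panel screen.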

Take `CC(=O)Nc1nc2cnc(Nc3cc(NC(=O)c4cccc(C5(C#N)CC5)c4Cl)ccc3C)nc2s1`: the “%Inh” value in [1] is recorded as 35%; in test [2], 13%; in [3], 0%; in test [4] it was 0%; in test [5], 10%; in test [6], 0%. The “%Inh” value stood at 14% in test [7]; 12% in [8]; 0% in [9]; 43% in test [10]; 33% in [11]; 17% in test [12]. In addition, the “%Inh” value in [13] worked out at 23%; in test [14], 0%; in test [15], 0%; in test [16], 0%; in test [17], 0%; in [18] it was 0%. Moreover, the “%Inh” value in test [19] and in test [20] was 0% in each case.
As to `Cc1ccc(C(=O)N2CC[C@@H](O)C2)cc1-n1c(C)cc(OCc2ccc(F)cc2F)c(Br)c1=O`, the “%Inh” value in [1], in [2], in test [3], in [4], in test [5] and in test [6] was 0% each time. Further, the “%Inh” value in [7], in [8], in test [9], in test [10], in test [11] and in test [12] was 0% throughout. For the same molecule, the “%Inh” value in test [13], in [14], in [15], in test [16], in test [17] and in test [18] was 0% in each case. Besides, the “%Inh” value in test [19] and in test [20] was 0% throughout.
In the case of `C[C@@H]1CC[C@@H](C(=O)Nc2ccccc2)CN1c1cc(-c2ccc3c(N)n[nH]c3c2)nc(N)n1` [GSK2286062], the “%Inh” value is reported as 28% in test [1]; 0% in test [2]; 0% in [3]; 17% in test [4]; 18% in test [5]; 0% in [6]. The “%Inh” value in test [7] was 0%; in test [8], 7%; in test [9] it was 5%; in test [10] it was 7%; in test [11], 20%; in [12], 0%. Also, the “%Inh” value in [13] turned out to be 0%; in test [14], 20%; in [15], 0%; in [16], 0%; in [17], 0%; in [18], 16%. Moreover, the “%Inh” value in test [19] and in test [20] was 0% throughout.
In the case of `O=C(Nc1ccccc1F)NC1CCN(c2ccnc(Nc3ccc(F)cc3)n2)CC1` [GSK1379800], the “%Inh” value in test [1] is recorded as 0%; in [2] it was 0%; in test [3], 0%; in test [4] it was 3%; in [5] it was 15%; in test [6] it was 0%. The “%Inh” value in test [7] was found to be 0%; in test [8], 3%; in test [9], 0%; in test [10], 0%; in test [11], 34%; in test [12], 0%. In addition, the “%Inh” value is 9% in test [13]; 0% in test [14]; 0% in test [15]; 2% in test [16]; 0% in test [17]; 28% in [18]. The “%Inh” value in test [19] and in test [20] was 0% each time.
On to `CC(C)c1nc(-c2cccc(NS(=O)(=O)c3c(F)cccc3F)c2F)c(-c2ccnc(Nc3ccc(N4CCOCC4)nc3)n2)s1` [GSK2008607], for which the “%Inh” value was 81% in test [1]; 0% in [2]; 0% in test [3]; 3% in test [4]; 29% in [5]; 65% in test [6]. The “%Inh” value in test [7] is 55%; in [8] it was 15%; in test [9] it was 0%; in [10] it was 12%; in test [11] it was 47%; in [12] it was 84%. Further, the “%Inh” value in [13] was found to be 6%; in test [14], 99.4%; in test [15] it was 99.5%; in test [16], 65%; in test [17], 93.6%; in test [18] it was 96.3%. Besides, the “%Inh” value in test [19] came to 99.1%; in test [20] it was 93.1%.
With `CN1CCN(Cc2cccc(-c3ccc4c(Nc5ccc(Oc6ccccc6)cc5)ccnc4c3)c2)CC1` [GW578342], the “%Inh” value in [1] is 27%; in test [2], 1%; in [3] it was 0%; in test [4] it was 5%; in test [5], 10%; in [6], 0%. For the same molecule, the “%Inh” value in [7] turned out to be 0%; in [8] it was 0%; in test [9] it was 1%; in [10], 0%; in test [11] it was 16%; in test [12], 0%. Moreover, the “%Inh” value in test [13] was determined as 0%; in test [14], 0%; in [15], 2%; in test [16], 0%; in [17] it was 0%; in [18] it was 34%. For the same molecule, the “%Inh” value in test [19] worked out at 0%; in test [20], 5%.
In the case of `CCn1c(-c2nonc2N)nc2c(C#CC(C)(C)O)ncc(OCCCCN)c21.O=C(O)C(F)(F)F.O=C(O)C(F)(F)F` [GSK507274], the “%Inh” value in test [1] was 31%; in test [2], 0%; in test [3], 0%; in test [4] it was 4%; in test [5] it was 19%; in test [6], 50%. In addition, the “%Inh” value in test [7] came to 0%; in [8], 0%; in test [9], 19%; in test [10] it was 0%; in test [11], 0%; in [12], 0%. Moreover, the “%Inh” value in [13] was determined as 0%; in [14], 3%; in test [15], 16%; in [16], 0%; in test [17] it was 0%; in test [18], 0%. For the same molecule, the “%Inh” value in test [19] and in test [20] was 0% throughout.
With `CN(C)S(=O)(=O)c1cc(-c2ccc3nccc(-c4cccc(S(N)(=O)=O)c4)c3c2)cnc1N` [GSK1669921], the “%Inh” value in test [1] was 40%; in test [2] it was 1%; in test [3], 0%; in test [4], 3%; in test [5], 8%; in test [6], 0%. The “%Inh” value in [7] is listed as 48%; in test [8] it was 47%; in test [9] it was 4%; in test [10], 0%; in test [11], 3%; in test [12], 0%. The “%Inh” value is on record as 54% in test [13]; 0% in test [14]; 9% in test [15]; 0% in test [16]; 0% in test [17]; 0% in test [18]. In addition, the “%Inh” value in test [19] amounted to 0%; in test [20], 58%.
For the molecule `COc1cccc(-c2ccc3c(NC(=O)C4CC4)n[nH]c3n2)c1` [SB-710903], the “%Inh” value was found to be 0% in test [1]; 100% in [2]; 100% in test [3]; 8% in [4]; 9% in [5]; 0% in test [6]. In addition, the “%Inh” value in test [7] came to 6%; in test [8], 7%; in test [9], 23%; in test [10], 0%; in [11] it was 1%; in [12] it was 0%. Moreover, the “%Inh” value in test [13] worked out at 0%; in test [14], 33%; in test [15], 41%; in [16] it was 61%; in test [17], 15%; in [18], 52%. Also, the “%Inh” value in test [19] and in test [20] was 0% throughout.
